Hits are enriched below; roughly 1.2% of the tested compounds scored in any of these assays.
RGS8-Gao: RGS8-Galphao binding modulators, primary screen, biochemical, multiplexed bead flow cytometry; actives lie on both sides; response (percent of control binding), % at 10 µM; AID 1423, 2008; 0.34% of 220,000 active; in the data active means response below about 60% or above about 140%; inactive means in between;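 further: Galphao activated as the GDP aluminium fluoride complex binding bead-coupled RGS8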
RGS4-Gao reg: modulators of RGS4 binding to Galphao, primary screen, biochemical, multiplexed bead flow cytometry; Guanine nucleotide-binding protein G(o) subunit alpha (Homo sapiens), P09471; actives lie on both sides; binding response (% of control), % at 10 µM; 0.33% of 220,000 active; AID 1415, 2008; in the data active means binding response below about 49% or above about 150%; inactive means in between;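 further: fluorescent Galphao activated with aluminum fluoride binding bead-coupled RGS4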
Avidin fluor: green autofluorescence of compounds with avidin beads – biophysical, 488/530 nm, flow cytometry, artefact control, profiling panel. compound fluorescence 488/530 nm; stronger effect = higher value. fluorescence (KMESF) at 10 µM. 0.38% of 220,000 active. AID 1775, 2009; in the data active means fluorescence above about 47
RGS7-Gao: RGS7-Galphao binding modulators, primary screen, biochemical, multiplexed bead flow cytometry; Guanine nucleotide-binding protein G(o) subunit alpha (Homo sapiens), P09471; actives lie on both sides; binding response (% of control), % at 10 µM; 0.35% of 220,000 active; in the data active means binding response below about 49% or above about 150%; inconclusive means no clear call, values can overlap the other calls; inactive means in between;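 further: fluorescent Galphao held in activated GDP-AlF4 state binding bead-coupled RGS7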
GSH fluor: compound fluorescence on glutathione beads, profiling panel, artefact control, biophysical, 488/530 nm, flow cytometry. GSH beads flow cytometry, compound fluorescence 488/530 nm; stronger effect = higher value. fluorescence (KMESF) at 10 µM. 0.25% of 190,000 active; in the data active means fluorescence above about 89;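 further: glutathione beads carrying GST-tagged Bcl family fusion proteins plus one bare bead set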
RGS16-Gao HTS: modulators of RGS16 binding to Galphao, primary screen, biochemical, human proteins, multiplexed bead flow cytometry. 0.38% of 220,000 active. Regulator of G-protein signaling 16 (Homo sapiens) + Guanine nucleotide-binding protein …. binding response (% of control), % at 10 µM. AID 1441, 2008. bead-based flow cytometry RGS16-Galphao binding, fluorescence; actives lie on both sides; call rule not given here;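 further: Galphao activated by GDP with aluminum fluoride before binding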
Target sequence (O15492 whole entry, looked up): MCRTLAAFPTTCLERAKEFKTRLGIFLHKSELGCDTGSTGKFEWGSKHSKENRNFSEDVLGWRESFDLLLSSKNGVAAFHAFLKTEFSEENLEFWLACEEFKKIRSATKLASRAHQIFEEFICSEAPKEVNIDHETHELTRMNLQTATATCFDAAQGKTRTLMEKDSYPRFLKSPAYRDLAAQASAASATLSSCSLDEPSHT
Target sequence (P09471 whole entry, looked up): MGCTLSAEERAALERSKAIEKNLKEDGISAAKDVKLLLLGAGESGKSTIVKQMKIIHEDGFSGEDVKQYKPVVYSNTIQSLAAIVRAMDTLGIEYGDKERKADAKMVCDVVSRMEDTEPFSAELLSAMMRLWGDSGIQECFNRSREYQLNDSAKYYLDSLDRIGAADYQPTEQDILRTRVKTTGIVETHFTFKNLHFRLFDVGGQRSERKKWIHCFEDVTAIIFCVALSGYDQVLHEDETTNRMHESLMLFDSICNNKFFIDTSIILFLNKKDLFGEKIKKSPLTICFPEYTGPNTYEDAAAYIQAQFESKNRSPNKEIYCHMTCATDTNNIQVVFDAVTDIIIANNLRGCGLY
Each line names hits and unclear results; the compound was inactive in the other large screens.

Cc1cc(C)n2c(SCCC(C)C)nnc2n1	GSH fluor 255
CCCCCOC(=O)CSc1n[nH]c(=O)[nH]c1=O	GSH fluor 273
Cc1cc(Nc2ccccc2)c2c([N+](=O)[O-])ccc(C)c2n1	none
CC(C)(C)c1cc(C(=O)Nc2ccccc2)ccn1	GSH fluor 103
O=C(O)/C=C/C(=O)N1CCN(S(=O)(=O)c2cccc(C(F)(F)F)c2)CC1	none
CCC(=O)NNc1nc2c(C)c(C)ccc2s1	none
Cc1cccc(OCCC(=O)OCC(=O)N2CCc3ccccc32)c1	Avidin fluor 54
CCn1c2ccccc2c2cc(NC(=O)N3CCOCC3)ccc21	Avidin fluor 47
COC(=O)C1=C(C)OC(N)=C(C#N)C1c1ccsc1 (stereo not given)	GSH fluor 89
CCCCSc1nc2c(cnn2-c2ccccc2)c(=O)n1N	Avidin fluor 61
CCCn1c(N2CCOCC2)nc2c1c(=O)[nH]c(=O)n2C	Avidin fluor 60
Cc1nc(SCn2nnc3ccccc3c2=O)nc(C)c1C	GSH fluor 258
CCC(=O)N1CCN(c2ccccc2NC(=O)c2ccc(OC)c(Cl)c2)CC1	none
Cc1ccc(C2C3=C(CC(C)(C)CC3=O)N(CCN3CCOCC3)C3=C2C(=O)CC(C)(C)C3)cc1	none
CCOC(=O)CSc1nc2ccccc2c(=O)n1C1CCCC1	Avidin fluor 91
CC(C)(C)c1oc(C(=O)O)cc1CN1CCOCC1	RGS7-Gao inconclusive (no result: GSH fluor)
O=C(NC(=O)N1CCN(c2ccc([N+](=O)[O-])cn2)CC1)c1c(Cl)cccc1Cl	Avidin fluor 49, RGS7-Gao inconclusive (no result: GSH fluor)
O=[N+]([O-])c1cc(C(F)(F)F)c(Cl)cc1N1CCN(CCO)CC1	none
Cn1c(N)c(C(=O)COC(=O)CCCOc2ccc(Cl)cc2Cl)c(=O)n(C)c1=O	RGS7-Gao inconclusive
O=c1cc(CSc2ccc(Cl)cc2)nc(-c2ccncc2)[nH]1	none
C=CCOC(=O)c1cc(-c2ccc(/C=C3\C(=O)NC(=O)C(C#N)=C3C)o2)ccc1Cl	GSH fluor 260
COC(=O)CSc1nc(-c2ccccc2)c2c(c1C#N)CCCC2	GSH fluor 260
CC(C)(C)c1ccc(C(=O)N2CCCN(c3ccc([N+](=O)[O-])cn3)CC2)cc1	RGS7-Gao inconclusive (no result: GSH fluor)
COc1ccc(Cc2nc(-c3ccc(Cl)cc3)no2)cc1	none
COc1ccccc1/C=N/NC(=O)c1nnn(-c2nonc2N)c1CSC1=NCCS1	none
COc1ccccc1N1CCN(C(=O)CN(c2ccc(C)c(C)c2)S(C)(=O)=O)CC1	GSH fluor 268
CCCCC(=O)Nc1cccc(C(C)O)c1 (stereo not given)	none
O=C(CN1CCN(c2ccccn2)CC1)Nc1ccc(OCc2ccccc2)cc1	Avidin fluor 63
COC(=O)CCNCCSc1nnc(-c2ccco2)n1Cc1ccccc1	RGS7-Gao inconclusive (no result: GSH fluor)
Cc1ccc(NC(=O)COC(=O)[C@H](C)NC(=O)c2ccccc2)cc1S(=O)(=O)N1CCOCC1	RGS7-Gao inconclusive (no result: GSH fluor)
Cc1cccc(NC(=O)c2ccccc2-c2ccccc2)c1	RGS7-Gao inconclusive
COc1cc2c3nnc(-c4ccc(F)cc4)c-3cn(Cc3cccc(F)c3)c2cc1OC	GSH fluor 90
COc1cccc(/C=N/n2c(N)c(S(=O)(=O)c3cccs3)c3nc4ccccc4nc32)c1	none
CC(C)c1nc2oc3c(NCCO)ncnc3c2c2c1COC(C)(C)C2	RGS7-Gao inconclusive (no result: GSH fluor)
Oc1ccc(N=Cc2ccc(-c3cccs3)s2)cc1	Avidin fluor 47
O=c1[nH]c(SCc2nc3c(cnn3-c3ccccc3)c(=O)[nH]2)nc2ccccc12	none

From PubChem
